Test results: PubChem BioAssay (NCI)
Compounds without any hit were thinned out: in the full panel of roughly 79,000, 15% have a hit. Activity calls are given as the source filed them. Cut-off read from the data, not from the text of the source: active = growth inhibition above about 70%; inactive = the rest.

Key:
[1] = NCI Yeast Anticancer Drug Screen. Data for the rad50 strain (AID 155);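 note: 0% = growth of vehicle-only cultures of the same strain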; conditions: S. cerevisiae rad50 strain growth inhibition; at 50.0 µM; hits give high values
Summary of the method: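 Inhibition values express reduced yeast growth in compound-treated cultures relative to vehicle-treated controls.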

[2] = NCI Yeast Anticancer Drug Screen. Data for the mec2-1 strain (AID 157); conditions: S. cerevisiae mec2-1 strain, at 50.0 µM, hits give high values
Summary of the method: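 Each compound was tested on mec2-1 yeast, a strain altered in DNA damage repair or cell cycle control. Growth inhibition is reported relative to vehicle.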

[3] = NCI Yeast Anticancer Drug Screen. Data for the sgs1 mgt1 strain (AID 161);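 note: 0% = growth of cultures given vehicle only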; conditions: S. cerevisiae sgs1 mgt1 strain, at 50.0 µM, hits give high values
Summary of the method: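 Genetically altered yeast, compound exposure, growth inhibition relative to vehicle.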

[4] = NCI Yeast Anticancer Drug Screen. Data for the cln2 rad14 strain (AID 165);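 note: 0% = growth equal to vehicle treated cultures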; conditions: S. cerevisiae cln2 rad14 strain, at 50.0 µM, hits give high values
Summary of the method: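 Test compounds were added to cln2 rad14 yeast cultures; inhibition of growth was then determined by comparison with vehicle treatment.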

[5] = NCI Yeast Anticancer Drug Screen. Data for the bub3 strain (AID 167); conditions: S. cerevisiae bub3 mutant strain, at 50.0 µM, hits give high values
Summary of the method: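 Steps: expose the mutant yeast strain to compound; grow alongside vehicle-treated cultures; measure growth; express inhibition against the vehicle cultures.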

[6] = NCI Yeast Anticancer Drug Screen. Data for the mlh1 rad18 strain (AID 175); conditions: S. cerevisiae mlh1 rad18 strain growth inhibition; at 50.0 µM; hits give high values
Summary of the method: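 Inhibition values reflect reduced growth of mutant yeast versus vehicle-treated controls following compound exposure; the mutations affect DNA damage repair.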

Measured: growth inhibition

CCC1=NS(=O)(=O)c2c(ncn2C)N1
inactive: [1] 11% | [2] 8.55% | [3] -5.6% | [4] 11.3% | [5] 0.15% | [6] 1.35%

COc1ccc2c(c1)C(N)=C(c1ccccc1OC)C2=O
inactive: [1] -8.45% | [2] 3.9% | [3] 4.95% | [4] -8.15% | [5] -7.4% | [6] -38.5%

COc1cc(CN=c2nc(N(C)C)ss2)cc(OC)c1OC
inactive: [1] -27.8% | [2] -11.2% | [3] 9.15% | [4] -3.35% | [5] -11.6% | [6] -4.35%

CC(=O)N1CCC(=O)c2ccccc21
inactive: [1] 11.3% | [2] 14.3% | [3] -1.8% | [4] 6.1% | [5] -24.3% | [6] -5.35%

N#Cc1nc(CC(=O)c2ccncc2)c(CC(=O)c2ccncc2)nc1C#N
inactive: [1] 8% | [2] 11.9% | [3] 35.9% | [4] 13.5% | [5] -10.9% | [6] 53.1%

O=c1[nH]c2cc(Cl)ccc2nc1/C(=N\O)C(O)c1ccc(Cl)cc1Cl (stereo not drawn)
inactive: [1] -9.9% | [2] -24.4% | [3] -0.35% | [4] 20.6% | [5] -5.6% | [6] -13.2%

O/N=C(\c1ccccc1)c1ccc2ncccc2c1
inactive: [1] 37% | [2] 41.2% | [3] 27.9% | [4] 2.8% | [5] 7.45% | [6] 23.3%

CNCCCCCNC
inactive: [1] -7% | [2] -10.6% | [3] -1.05% | [4] -5.45% | [5] -0.2% | [6] 19.2%

O=C(O)c1cc(N=Nc2ccc([N+](=O)[O-])cc2S(=O)(=O)O)ccc1O
inactive: [1] -6% | [2] -2.35% | [3] 24.3% | [4] 16.1% | [5] -19.8% | [6] -9.75%

COc1cc2c(c(Cl)c1O)C(=O)OC2
inactive: [1] -4.25% | [2] -7.8% | [3] 12.8% | [4] 3.55% | [5] -6.8% | [6] 17.4%

COc1c2c(cc3c1-c1c(cc4c(c1OC)OCO4)CC(C)C(C)C3)OCO2 (stereo not drawn)
inactive: [1] 12.4% | [2] 24.4% | [3] 21% | [4] 15.2% | [5] 40.1% | [6] 29.6%

C=CC(=NC(C)C)N(C)c1ccccc1
inactive: [1] 5.2% | [2] 13.9% | [3] 1.7% | [4] -7.9% | [5] 26.5% | [6] -1.8%

COCCCNc1nc(N)c(C#N)c(C#N)c1C#N
inactive: [1] 4.3% | [2] -6.15% | [3] 2.85% | [4] 3.45% | [5] 19.3% | [6] 22.2%

Cc1nc(N)nc(C)c1N=Nc1ccc(Cl)cc1Cl
inactive: [1] -0.75% | [2] 6.8% | [3] 0.5% | [4] -7.3% | [5] -5.25% | [6] 9.6%

CCCCCC/C(C)=N\NC(N)=O
inactive: [1] 29.9% | [2] 14.4% | [3] 11.6% | [4] 12.4% | [5] -0.95% | [6] -23.1%

CC(=O)OCSc1ncnc2c1ncn2CN1CCOCC1
inactive: [1] 7.15% | [2] 2.25% | [3] -19.9% | [4] 1.8% | [5] -4.85% | [6] 7.85%

O=C(Nc1ccc(Cl)cc1)OCC#CCOC(=O)Nc1ccc(Cl)cc1
inactive: [1] 5.8% | [2] -2.75% | [3] -6.3% | [4] -2.05% | [5] -0.35% | [6] 2.1%

C=C1CCCC2OC(OC)CCC12 (stereo not drawn)
inactive: [1] -23.4% | [2] -10.8% | [3] -6.5% | [4] 0.75% | [5] -21.9% | [6] -10.6%

CCC(C)(O)CCc1ccccc1 (stereo not drawn)
inactive: [1] -17.5% | [2] -42.6% | [3] -64.2% | [4] 2.55% | [5] -36.3% | [6] -5%

C=CCNC(=S)NNC(=O)c1c(C)nc2sccn12
inactive: [1] -4.75% | [2] -10.8% | [3] -12.1% | [4] 0.25% | [5] -14.2% | [6] -5.9%

O=C(O)C(CCl)(CCl)CCl
inactive: [1] 19.4% | [2] 1.3% | [3] 1.05% | [4] 17.6% | [5] 13.8% | [6] 15.2%

N#Cc1c(F)cccc1N1CCSCC1
inactive: [1] 3.5% | [2] -17.8% | [3] 14.3% | [4] 25.4% | [5] 11.5% | [6] -0.55%

CCCCCCCCCCCCCCCC[N+](C)(C)CCN
inactive: [2] 50.8% | [3] 58.4% | [5] 49.2% | [6] 59.7%
active: [1] 98.9% | [4] 73.4%

CC(=O)Nc1ccc(S(=O)(=O)NNc2nc(N3CCCC3)nc(N3CCCC3)n2)cc1
inactive: [1] 1.7% | [2] -8.1% | [3] -14.4% | [4] 1.8% | [5] -1.25% | [6] 2.15%

Cc1ccc(S(=O)(=O)NNC(=O)c2cc(C(=O)NNS(=O)(=O)c3ccc(C)cc3)c(C)nc2C)cc1
inactive: [1] -1.95% | [2] 5.3% | [3] 6.9% | [4] 21.8% | [5] 8.3% | [6] -7.8%

O=C(CCN1CCCCC1)C(O)(c1ccccc1)c1ccccc1
inactive: [1] 19.2% | [2] -2% | [3] 24.7% | [4] -6.05% | [5] -10.4% | [6] 14.2%

O=C1c2cccc3cccc(c23)C1(O)S(=O)(=O)O (stereo not drawn)
inactive: [1] 4.6% | [2] -2.1% | [3] 0.85% | [4] -13.8% | [5] 21.5% | [6] 6.95%

CC(C)CC(NS(=O)(=O)Cc1ccccc1)C(=O)NN (stereo not drawn)
inactive: [1] -26.9% | [2] -13.6% | [3] -3.85% | [4] 11.2% | [5] 7.5% | [6] -22.1%

O=C(O)C1c2ccccc2C(C(=O)O)c2ccccc21 (stereo not drawn)
inactive: [1] -6.4% | [2] -2.25% | [3] -4% | [4] 19.9% | [5] 13% | [6] 31.8%

CNC(=O)c1ccccc1N
inactive: [1] 1.75% | [2] -6.95% | [3] -11.7% | [4] -84.2% | [5] 1.05% | [6] -17.2%

CCOC(=O)N1N=NC(c2ccccc2)C1(c1ccccc1)N1CCOCC1 (stereo not drawn)
inactive: [1] 38.8% | [2] -14.8% | [3] 30.3% | [4] 4.05% | [5] 10.4% | [6] 8.7%

CCCCCC/C=N\NC(N)=S
inactive: [1] -17.1% | [2] 14.2% | [3] 30.4% | [4] -71.1% | [5] 17.9% | [6] 28.2%

CS(=O)(=O)Oc1c(Cl)cc(Cl)c2cccnc12
inactive: [1] 7.8% | [2] -1.1% | [3] -3.75% | [4] -13.7% | [5] 1.2% | [6] 11.2%

c1ccc(CCCC2Sc3cccc4cccc(c34)S2)cc1
inactive: [1] -47.2% | [2] -25.6% | [3] -18.6% | [4] 14.4% | [5] -16% | [6] -28.5%

O=C(O)CSc1c(Cl)c(=O)oc2ccc(Cl)cc12
inactive: [1] 30.3% | [2] -6.6% | [3] 20.2% | [4] -2% | [5] 17% | [6] 43.9%

N#Cc1ccc(OCCCOc2ccc(C#N)cc2)cc1
inactive: [1] 8.15% | [2] 12.2% | [3] 9.65% | [4] 5.3% | [5] 46.2% | [6] -4.15%

COc1ccc(-c2cc(-c3ccccc3)n[nH]2)cc1
inactive: [1] 24% | [2] 27.7% | [3] 43.8% | [4] -13.9% | [5] 47.9% | [6] 33.4%

CCC(C(=O)OC)C1CCCCC1 (stereo not drawn)
inactive: [1] 24.8% | [2] -27.8% | [3] -12.3% | [4] -7.65% | [5] -10.7% | [6] 22.4%

NNc1ccc(S(=O)(=O)O)cc1Cl
inactive: [1] 8.35% | [2] -14.4% | [3] 3.05% | [4] 4.7% | [5] 15.7% | [6] 2.45%

OCC(O)C(OC1OC(CO)C(O)C(O)C1O)c1nn(-c2ccc(F)cc2)c2nc3cc(Cl)c(Cl)cc3cc12 (stereo not drawn)
inactive: [1] 13.6% | [2] -10.1% | [3] -26.8% | [4] 29.9% | [5] 6.45% | [6] -1.55%

c1ccc(CC2(c3ccccc3)OCc3ccccc32)cc1 (stereo not drawn)
inactive: [1] 6% | [2] 12.2% | [3] 17.6% | [4] 15.4% | [5] -2.2% | [6] 20.5%

O=c1nc(-c2ccco2)sc(=O)[nH]1
inactive: [1] -0.05% | [2] -5.6% | [3] -8.35% | [4] 13.2% | [5] -5.85% | [6] -3.4%

Cc1cc(C)c(S(=O)(=O)O)c(Cc2ccccc2)c1
inactive: [1] -14.4% | [2] -10.6% | [3] 31.5% | [4] -11.6% | [5] -3.35% | [6] 0.45%
